# Results published in PubChem BioAssay (NCATS).
# “And” between values parts separate entries of the source, which are not always exact repeats. Identical values can stand only once. Records with an inconclusive call do not appear. Unmarked numbers belong to inactive results. The source made the active and inactive calls. Calls come from the whole dose curve; as a rule, active = well fitted curve in the direction sought with a large enough effect; inconclusive = small, poorly fitted or top-dose-only effect, or another doubt; inactive = no such curve, though single readings can be large; an effect the other way counts as inactive or inconclusive.
# What was measured:
# HEK293 = test: Cytotoxic Profiling of Annotated Libraries Using Quantitative High-Throughput Screening (AID 1296008); conditions: Five cell lines viability, CellTiter-Glo ATP luminescence, 48-72 h; max response: active compounds read low; note: nearly all actives have a fitted effect of over 60% in size
# In short: (§1)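 Compounds were pin-transferred onto cells and incubated 48 or 72 hr at 37 degree Celsius, 95% humidity. CellTiter-Glo was added, plates sat 10 min at room temperature, then ATP-coupled luminescence was imaged as the viability read-out.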
# HaCat = test: as above; conditions: Five cell lines viability, CellTiter-Glo ATP luminescence, 48-72 h; max response: active compounds read low
# In short: as §1
# KB-3-1 = test: as above; conditions: Five cell lines viability, CellTiter-Glo ATP luminescence, 48-72 h; max response: active compounds read low
# In short: as §1
# NIH3T3 = test: as above; conditions: Five cell lines viability, CellTiter-Glo ATP luminescence, 48-72 h; max response: active compounds read low
# In short: as §1
# MCC-13 = test: qHTS assay to identify novel small-molecules to repurpose for Merkel cell carcinoma treatment (AID 1296009); conditions: MCC and control cell lines, CellTiter-Glo viability, 72 h; series mostly up to 46 µM; note: nearly all actives have a fitted effect of over 60% in size
# In short: (§2)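 qHTS format: cells treated with library compounds in DMSO across 8 (NPC) or 11 (MIPE) concentrations. Readout after 72 hr at 37 degree celsius was CellTiter-Glo luminescence.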
# MCC-26 = test: as above; conditions: MCC and control cell lines, CellTiter-Glo viability, 72 h; series mostly up to 46 µM
# In short: as §2
# MKL-1 = test: as above; conditions: MCC and control cell lines, CellTiter-Glo viability, 72 h; series mostly up to 46 µM
# In short: as §2
# MKL-2 = test: as above; conditions: MCC and control cell lines, CellTiter-Glo viability, 72 h; series mostly up to 46 µM
# In short: as §2
# UISO = test: as above; conditions: MCC and control cell lines, CellTiter-Glo viability, 72 h; series mostly up to 46 µM
# In short: as §2
# WaGa = test: as above; conditions: MCC and control cell lines, CellTiter-Glo viability, 72 h; series mostly up to 46 µM
# In short: as §2
# C33A = test: Primary qHTS to identify gynecologic anti-cancer compounds using libraries of approved drugs and bioactive compounds (AID 1345084); conditions: Gynecologic cancer cell panel viability, ATPlite luminescence, 48 h; series mostly up to 57.5 µM; note: nearly all actives have a fitted effect of over 55% in size
# In short: (§3)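 Cells, 1,000 per well, were allowed to settle for 16 h at 37 C before compound addition. Five concentrations were tested for 48 h, and viability was read by ATPlite luminescence after 15 min at room temperature.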
# CASKI = test: as above; conditions: Gynecologic cancer cell panel viability, ATPlite luminescence, 48 h; series mostly up to 57.5 µM
# In short: as §3
# Es-2 = test: as above; conditions: Gynecologic cancer cell panel viability, ATPlite luminescence, 48 h; series mostly up to 57.5 µM
# In short: as §3
# HeLa = test: as above; conditions: Gynecologic cancer cell panel viability, ATPlite luminescence, 48 h; series mostly up to 57.5 µM
# In short: as §3
# Hek293T = test: as above; conditions: Gynecologic cancer cell panel viability, ATPlite luminescence, 48 h, control line for the selectivity index; series mostly up to 57.5 µM
# In short: as §3
# JEG-3 = test: as above; conditions: Gynecologic cancer cell panel viability, ATPlite luminescence, 48 h; series mostly up to 57.5 µM
# In short: as §3
# CAOV3 = test: as above; conditions: Gynecologic cancer cell panel viability, ATPlite luminescence, 48 h; series mostly up to 57.5 µM
# In short: as §3
# % is set by controls: 0 for no effect and ±100 for the full control effect; potency is the fitted concentration of half-maximal effect.
smiles,measurement,setting,value
CC(C)c1ccc(Cn2ccc3c4c(N)nc(NC5CC5)nc4ccc32)cc1,Potency,HEK293,1.18 µM (active)
same,Potency,HaCat,37.2 µM (active)
same,Potency,KB-3-1,1.32 µM (active)
same,Potency,NIH3T3,4.69 µM (active)
same,Potency,MCC-13,1.05 µM (active)
same,Potency,MCC-26,16.6 µM (active)
same,Potency,MKL-1,14.8 µM (active)
same,Potency,MKL-2,4.18 µM (active)
same,Potency,UISO,14.8 µM (active)
same,Potency,WaGa,9.35 µM (active)
COc1ccc(C=Cc2cc(OC)c(OC)c(OC)c2)cc1O,max response,HEK293,-79.1%
same,max response,HaCat,-0.114%
same,Potency,KB-3-1,0.001 µM (active)
same,max response,NIH3T3,-49.1%
same,Potency,MCC-13,inactive
same,Potency,MCC-26,inactive
same,Potency,MKL-2,inactive
same,Potency,WaGa,inactive
CC(C)c1cnn2c(NCc3ccccc3)cc(N[C@@H](CO)[C@H](O)CO)nc12,Potency,HEK293,332 nM (active) and 1.03 µM (active)
same,Potency,HaCat,469 nM (active) and 4.11 µM (active)
same,Potency,KB-3-1,0.731 µM (active)
same,Potency,NIH3T3,935 nM (active) and 3.66 µM (active)
same,Potency,MCC-13,1.66 µM (active)
same,Potency,MCC-26,0.743 µM (active)
same,Potency,MKL-2,1.05 µM (active)
same,Potency,C33A,7.08 µM (active)
same,Potency,CASKI,4.47 µM (active)
same,Potency,Es-2,1.58 µM (active)
same,Potency,HeLa,2.82 µM (active)
same,Potency,Hek293T,1.41 µM (active)
C1=CCOCc2cc(ccc2OCCN2CCCC2)Nc2nccc(n2)-c2cccc(c2)OCC1,Potency,HEK293,3.32 µM (active)
same,Potency,HaCat,4.69 µM (active)
same,Potency,KB-3-1,2.96 µM (active)
same,Potency,NIH3T3,7.43 µM (active)
same,Potency,MCC-26,9.35 µM (active)
same,Potency,MKL-2,11.8 µM (active)
same,Potency,UISO,11.8 µM (active)
same,Potency,WaGa,9.35 µM (active)
CNC(=O)c1nn(C)c2c1C(C)(C)Cc1cnc(Nc3ccc(N4CCN(C)CC4)cc3)nc1-2,Potency,HEK293,1.16 µM (active)
same,Potency,HaCat,1.66 µM (active) and 2.06 µM (active)
same,Potency,KB-3-1,3.32 µM (active) and 2.31 µM (active)
same,Potency,NIH3T3,1.3 µM (active)
same,Potency,MCC-13,5.9 µM (active)
same,Potency,MKL-1,4.69 µM (active)
same,Potency,MKL-2,5.26 µM (active)
same,Potency,UISO,0.235 µM (active)
same,Potency,WaGa,5.9 µM (active)
same,Potency,C33A,0.631 µM (active)
same,Potency,CASKI,15.8 µM (active)
same,Potency,HeLa,2.82 µM (active)
same,Potency,Hek293T,7.94 µM (active)
same,Potency,JEG-3,11.2 µM (active)
CC[C@@H]1C(=O)N(C)c2cnc(Nc3ccc(C(=O)NC4CCC(N5CCN(CC6CC6)CC5)CC4)cc3OC)nc2N1C(C)C (some centres undefined),Potency,HEK293,26.4 nM (active) and 20.6 nM (active) and 13 nM (active)
same,Potency,HaCat,0.059 µM (active)
same,Potency,KB-3-1,11.8 nM (active) and 4.6 nM (active)
same,Potency,NIH3T3,2.64 µM (active) and 1.46 µM (active) and 1.3 µM (active)
same,Potency,MCC-13,0.469 µM (active)
same,Potency,MKL-1,0.0743 µM (active)
same,Potency,MKL-2,4.18 µM (active)
same,Potency,CASKI,17.8 µM (active)
same,Potency,Es-2,3.98 µM (active)
CC1(C)CC(=O)c2c(C(F)(F)F)nn(-c3ccc(C(N)=O)c(NC4CCC(OC(=O)CN)CC4)c3)c2C1 (centres undefined),Potency,HEK293,118 nM (active) and 58 nM (active)
same,Potency,HaCat,2.35 µM (active) and 517 nM (active)
same,Potency,KB-3-1,0.105 µM (active)
same,Potency,NIH3T3,418 nM (active) and 366 nM (active)
same,Potency,MKL-2,inactive
same,Potency,UISO,0.264 µM (active)
same,Potency,HeLa,inactive
same,Potency,JEG-3,inactive
COc1cc2nccc(Oc3ccc(NC(=O)C4(C(=O)Nc5ccc(F)cc5)CC4)cc3)c2cc1OC,Potency,HEK293,14.8 µM (active) and 16.4 µM (active)
same,Potency,HaCat,16.6 µM (active) and 25.9 µM (active)
same,Potency,KB-3-1,23.5 µM (active)
same,Potency,NIH3T3,332 nM (active) and 1.64 µM (active)
same,Potency,MKL-1,2.96 µM (active)
same,Potency,WaGa,2.09 µM (active)
same,Potency,Es-2,inactive
same,Potency,HeLa,inactive
same,Potency,Hek293T,inactive
same,Potency,JEG-3,11.2 µM (active)
Cc1nc2ccc(CN(C)c3ccc(C(=O)N[C@@H](CCC(=O)O)C(=O)O)s3)cc2c(=O)[nH]1,Potency,HEK293,0.0473 µM (active)
same,Potency,HaCat,0.0332 µM (active)
same,max response,KB-3-1,1.14%
same,Potency,NIH3T3,0.119 µM (active)
same,Potency,MCC-26,inactive
same,Potency,MKL-2,inactive
same,Potency,WaGa,0.0833 µM (active)
same,Potency,C33A,inactive
same,Potency,CAOV3,inactive
same,Potency,CASKI,inactive
same,Potency,Hek293T,inactive
same,Potency,JEG-3,0.631 µM (active)
COc1cc2c(cc1-c1c(C)noc1C)ncc1[nH]c(=O)n([C@H](C)c3ccccn3)c12,Potency,HEK293,5.26 µM (active) and 4.11 µM (active)
same,max response,HaCat,-12.8%
same,Potency,KB-3-1,16.6 µM (active)
same,Potency,NIH3T3,20.9 µM (active)
same,Potency,MCC-26,23.5 µM (active)
same,Potency,MKL-1,18.7 µM (active)
same,Potency,MKL-2,2.64 µM (active)
same,Potency,UISO,14.8 µM (active)
same,Potency,WaGa,5.9 µM (active)
same,Potency,C33A,inactive
same,Potency,CAOV3,inactive
same,Potency,CASKI,3.98 µM (active)
same,Potency,Hek293T,inactive
same,Potency,JEG-3,12.6 µM (active)
COCCOc1ccc2c(c1)ncn2-c1ccc2cccc(N3CCC(N)CC3)c2n1,Potency,HEK293,11.8 µM (active)
same,Potency,HaCat,18.7 µM (active) and 16.4 µM (active)
same,Potency,KB-3-1,16.6 µM (active) and 11.6 µM (active)
same,Potency,NIH3T3,1.48 µM (active)
same,Potency,MKL-1,20.9 µM (active)
same,Potency,UISO,26.4 µM (active)
same,Potency,WaGa,20.9 µM (active)
same,Potency,Es-2,28.2 µM (active)
same,Potency,JEG-3,17.8 µM (active)
